The structures appear in SMILES notation.

This test is described as follows: calcein-AM signal in unstimulated myeloma cells – cell-based, calcein-AM fluorescence, 48 h, PK04 Diversity Set, profiling panel (AID 1166).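 Further: cells grown under basal conditions without added stimulus; test concentration not given here.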 As to conditions: RPMI8226 myeloma viability, higher = more signal.
As to `[N-]=[N+]=NCc1ccccc1C[C@@]1(C(=O)N2CCCCC2)N=C(c2ccc(OCCCO)cc2)O[C@@H]1c1ccccc1`, the z-score was -4.35.
In the case of `O=C1O[C@@H](c2ccccc2)[C@@H](c2ccccc2)N2[C@@H](c3ccc(OCCO)cc3)[C@]3(C(=O)Nc4ccccc43)[C@@H](C(=O)O)[C@H]12`, the z-score was -0.146.
`CC(CO)N1C(=O)[C@@H]2[C@H]3C(=O)OCC=C[C@H]3OC23C=CCN(C(C)(C)C)C(=O)[C@@H]13` (stereo not given in full): the z-score was 0.0608.
On to `CN1C(=O)C2C=CC(C(O)c3cccc4ccccc34)N(N3CCCCC3)C2C1=O` (stereo not given), for which the z-score was -0.493.
As for `CN(C)C(=O)[C@]1(CCS(=O)(=O)c2ccccc2)N=C(c2ccc(OCCCO)cc2)O[C@@H]1c1ccccc1N=[N+]=[N-]`, the figure is 0.517; as for `COC(=O)[C@@]1(Cc2ccc(F)cc2)[C@H]2c3cc(C(=O)N4CCCC4)n(CCc4ccc(O)c(O)c4)c3C[C@H]2CN1C(=O)c1ccccc1`, -4.2.
The same measure for `CN(C)CCCNC(=O)[C@@]1(c2ccc([N+](=O)[O-])cc2)CC(=O)N(CC23CC4CC(CC(C4)C2)C3)[C@@H]1c1ccc(CO)cc1I`: -4.15; for `Cc1cc(C)c(C(O)C2C=CC3C(=O)NC(=O)C3N2Nc2ccc(Cl)cc2Cl)c(C)c1` (stereo not given): -3.03.
The same measure for `COCCOC(=O)N1C(=O)[C@@]2(c3cc(C#CC4=CCCCC4)ccc31)[C@H](c1ccc(OCCO)cc1)N1[C@H](c3ccccc3)[C@H](c3ccccc3)OC(=O)[C@H]1[C@@H]2C(=O)N1CCN(c2ncccn2)CC1`: -0.774.
In the case of `C=CCC(OC(C)=O)[C@@H]1[C@@H](N(Cc2ccc(-c3ccccc3)cc2)C(=O)Cc2ccc(F)cc2)c2cc(OCCCO)ccc2N1C(=O)Cc1ccc(OC)cc1` (stereo not given in full), the z-score is -0.279.

The values above are taken from PubChem BioAssay.
